Assay outcomes as filed in PubChem BioAssay.
PTK2B oligo ant = antagonists of human Pyk2 oligomerization; Q14289; Q293 cells, Pyk2 FERM NanoBiT luminescence; active compounds read low; z-score (the deposit names both 25 µM and 10 µM); 99,000 tested, 0.83% active; AID 1347419;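 active means Z-score of -3 or lower, scaled per plate to the spread of control and sample wells; inactive means z-score above -3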;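 further: negative z-score means lost luminescence so less FERM oligomerization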
CYP2C19 inhib = blocks human cytochrome P450 2C19; CYP2C19 Supersomes, luciferin-H EGE luminescence, 30 min; inhibition, % at 5 µM; 96,000 tested, 21% active;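 active means CYP2C19 inhibition above a set limit at 5 µM in the primary screen, cut at about 50% in these data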
Target sequence (P33261 whole entry, looked up): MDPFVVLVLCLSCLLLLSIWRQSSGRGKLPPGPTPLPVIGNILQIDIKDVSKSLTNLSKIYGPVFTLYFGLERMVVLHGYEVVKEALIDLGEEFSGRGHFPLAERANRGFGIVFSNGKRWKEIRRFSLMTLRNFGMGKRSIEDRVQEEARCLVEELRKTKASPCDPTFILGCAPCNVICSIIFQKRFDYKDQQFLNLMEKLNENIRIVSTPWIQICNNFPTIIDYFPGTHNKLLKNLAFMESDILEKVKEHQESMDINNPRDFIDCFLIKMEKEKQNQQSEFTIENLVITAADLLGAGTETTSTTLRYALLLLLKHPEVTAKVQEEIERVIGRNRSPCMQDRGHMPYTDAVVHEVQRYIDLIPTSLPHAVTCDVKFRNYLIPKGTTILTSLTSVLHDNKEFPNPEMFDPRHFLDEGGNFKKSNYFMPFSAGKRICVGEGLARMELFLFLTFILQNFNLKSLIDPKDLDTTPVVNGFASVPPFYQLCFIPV
CYP2C9 activ = activators of human CYP2C9. P11712. recombinant CYP2C9, luciferin-H conversion, luminescence; active compounds read high; factor 1 = untreated enzyme, 0 = blocked. activation factor at 5 µM. 96,000 tested, 1.4% active;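 active means activation factor of 2 or more for CYP2C9 at a 5 µM dose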
CYP2C19 activ = increases human CYP2C19 enzyme activity; P33261; recombinant CYP2C19, luciferin-H EGE luminescence; active compounds read high; 0 = fully inhibited enzyme, 1 = untreated enzyme; activation factor at 5 µM; 96,000 tested, under 10 active;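 active means activation factor of at least 2 at 5 µM in the primary screen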
CYP2C9 inh = blocks human cytochrome P450 2C9. P11712. CYP2C9 Supersomes, luciferin-H conversion, luminescence. inhibition, % at 5 µM. 96,000 tested, 20% active. AID 777;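 active means blocking of liver enzyme CYP2C9 beyond about 50% at 5 µM, limit read from the data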
A number is an active result. Shown are actives, neighbours in structure and some others; about 28% of the full set was active somewhere.

`CCOCCCNCc1ccc(OC)c(OC)c1` gave PTK2B oligo ant inactive, CYP2C19 inhib inactive, CYP2C9 activ inactive, CYP2C19 activ inactive and CYP2C9 inh 61.
Screening Cc1cc(N2C(=O)C3CC=CC(C)C3C2=O)no1 (stereo unspecified) returned PTK2B oligo ant inactive.
Cc1ccc(S(=O)(=O)N2CCOCC2)cc1C(=O)NCc1cccnc1 was read as PTK2B oligo ant inactive, CYP2C19 inhib inactive, CYP2C9 activ inactive, CYP2C19 activ inactive and CYP2C9 inh inactive.
For C=CCN1C(=O)CN=C1Nc1cc(C)ccc1C the results were PTK2B oligo ant inactive, CYP2C19 inhib inactive, CYP2C9 activ inactive, CYP2C19 activ inactive and CYP2C9 inh inactive.
`COc1ccccc1NC(=O)C1CC(=O)N(c2ccc(F)cc2)C1` (stereo unspecified) gave PTK2B oligo ant inactive, CYP2C19 inhib inactive, CYP2C9 activ inactive, CYP2C19 activ inactive and CYP2C9 inh inactive.
COc1ccc(NC(=O)CSc2nc3c(c(-c4cccs4)c2C#N)CN(C)CC3)cc1OC was read as PTK2B oligo ant inactive, CYP2C19 inhib inactive, CYP2C9 activ inactive, CYP2C19 activ inactive and CYP2C9 inh 64.
For COc1ccccc1C1/C(=C(/O)c2ccc(C)cc2)C(=O)C(=O)N1CC(C)O (stereo unspecified) the results were PTK2B oligo ant inactive, CYP2C19 inhib inactive, CYP2C9 activ inactive, CYP2C19 activ inactive and CYP2C9 inh inactive.
For Cc1cccc(OCC(=O)Nc2nc3ccc([N+](=O)[O-])cc3s2)c1 the results were PTK2B oligo ant inactive, CYP2C19 inhib 70, CYP2C9 activ inactive, CYP2C19 activ inactive and CYP2C9 inh 91.
N#Cc1nc(COc2ccc(Cl)cc2Cl)oc1N1CCOCC1 was read as PTK2B oligo ant inactive, CYP2C19 inhib 70, CYP2C9 activ inactive, CYP2C19 activ inactive and CYP2C9 inh inactive.
For CC(C)(C)NS(=O)(=O)c1ccc(CCC(=O)O)cc1 the results were PTK2B oligo ant inactive, CYP2C19 inhib inactive, CYP2C9 activ inactive, CYP2C19 activ inactive and CYP2C9 inh inactive.
For Cn1c(C(=O)N2CCN(Cc3ccc4c(c3)OCO4)CC2)cc2c(=O)n(C)c3ccccc3c21 the results were CYP2C19 inhib inactive, CYP2C9 activ inactive, CYP2C19 activ inactive and CYP2C9 inh inactive.
Screening c1cnc2ccc(C(c3nnnn3C3CCCC3)N3CCN(c4nc5ccccc5s4)CC3)cc2c1 (stereo unspecified) returned PTK2B oligo ant inactive, CYP2C19 inhib 70, CYP2C9 activ inactive, CYP2C19 activ inactive and CYP2C9 inh 88.
For CCOC(=O)c1cc2sccc2n1CC(=O)N1CCc2ccccc21 the results were PTK2B oligo ant -3.5, CYP2C19 inhib inactive, CYP2C9 activ inactive, CYP2C19 activ inactive and CYP2C9 inh inactive.
Screening c1ccc2[nH]c(SCCN3CCOCC3)nc2c1 returned PTK2B oligo ant inactive, CYP2C19 inhib 59, CYP2C9 activ inactive, CYP2C19 activ inactive and CYP2C9 inh inactive.
COc1ccccc1C(=O)OCc1c(F)cccc1Cl was read as PTK2B oligo ant inactive, CYP2C19 inhib 72.7, CYP2C9 activ 3.4, CYP2C19 activ inactive and CYP2C9 inh inactive.
Screening COc1ccc(OC)c(NC(=O)COC(=O)c2c3c(nc4ccccc24)CCCC3)c1 returned PTK2B oligo ant -4.4, CYP2C19 inhib inactive, CYP2C9 activ inactive, CYP2C19 activ inactive and CYP2C9 inh 52.
`COc1cc(O)oc1C=Nc1ccc(Cl)cc1Cl` gave PTK2B oligo ant inactive, CYP2C19 inhib 69, CYP2C9 activ inactive, CYP2C19 activ inactive and CYP2C9 inh inactive.
For O=S(=O)(c1ccc2c(c1)nc(COc1ccc(Cl)cc1)n2CC1CCCO1)N1CCOCC1 (stereo unspecified) the results were PTK2B oligo ant inactive, CYP2C19 inhib inactive, CYP2C9 activ inactive, CYP2C19 activ inactive and CYP2C9 inh inactive.
Cc1ccc(N2CCN(C(=O)c3ccccc3Br)CC2)c(C)c1 was read as PTK2B oligo ant inactive, CYP2C19 inhib 98.2, CYP2C9 activ inactive, CYP2C19 activ inactive and CYP2C9 inh 62.3.
For C=CCNS(=O)(=O)CC12CCC(CC1=O)C2(C)C (stereo unspecified) the results were PTK2B oligo ant inactive, CYP2C19 inhib inactive, CYP2C9 activ inactive, CYP2C19 activ inactive and CYP2C9 inh inactive.
Screening CCOC(=O)c1cc2sccc2n1CC(=O)OC(C)C returned PTK2B oligo ant inactive, CYP2C19 inhib 97, CYP2C9 activ inactive, CYP2C19 activ inactive and CYP2C9 inh 88.
